According to the supplement of paper PMC11732987, “Enantioselective OTUD7B fragment discovery through chemoproteomics screening and high-throughput optimisation” (Communications Chemistry, 2025):

Columns and labels:
Experiment in all cases: log2 ratio of Biotin-Ahx-Ub-VS probe labelling (fragment/DMSO); higher = less target engagement (more negative = stronger competition), active = hit call of the paper (q ≤ 0.05, log2 ratio ≤ -1)
Conditions in all cases: compound concentration: 200 uM; treatment time: 3 h
USP34 = USP34 (UniProt Q70CQ2)
Procedure, shortened: (§1)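 Labelled DUBs from HEK293T lysate were NeutrAvidin-enriched, digested with LysC and trypsin, and run by diaPASEF LC-MS/MS. Before that, each 495 µg sample in Tris/CHAPS/IGEPAL buffer with protease inhibitors was treated in triplicate with fragment at 200 µM or vehicle for 3 h, then with Biotin-Ahx-Ub-VS at 0.5 µM final for 1 h. Values are average log2 ratios of fragment over vehicle by unpaired t-test, based on global-median-normalised Spectronaut label-free quantities from proteins with ≥2 unique peptides.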

USP36 = molecular target: T1, USP36 (UniProt Q9P275)
T1 sequence (whole entry): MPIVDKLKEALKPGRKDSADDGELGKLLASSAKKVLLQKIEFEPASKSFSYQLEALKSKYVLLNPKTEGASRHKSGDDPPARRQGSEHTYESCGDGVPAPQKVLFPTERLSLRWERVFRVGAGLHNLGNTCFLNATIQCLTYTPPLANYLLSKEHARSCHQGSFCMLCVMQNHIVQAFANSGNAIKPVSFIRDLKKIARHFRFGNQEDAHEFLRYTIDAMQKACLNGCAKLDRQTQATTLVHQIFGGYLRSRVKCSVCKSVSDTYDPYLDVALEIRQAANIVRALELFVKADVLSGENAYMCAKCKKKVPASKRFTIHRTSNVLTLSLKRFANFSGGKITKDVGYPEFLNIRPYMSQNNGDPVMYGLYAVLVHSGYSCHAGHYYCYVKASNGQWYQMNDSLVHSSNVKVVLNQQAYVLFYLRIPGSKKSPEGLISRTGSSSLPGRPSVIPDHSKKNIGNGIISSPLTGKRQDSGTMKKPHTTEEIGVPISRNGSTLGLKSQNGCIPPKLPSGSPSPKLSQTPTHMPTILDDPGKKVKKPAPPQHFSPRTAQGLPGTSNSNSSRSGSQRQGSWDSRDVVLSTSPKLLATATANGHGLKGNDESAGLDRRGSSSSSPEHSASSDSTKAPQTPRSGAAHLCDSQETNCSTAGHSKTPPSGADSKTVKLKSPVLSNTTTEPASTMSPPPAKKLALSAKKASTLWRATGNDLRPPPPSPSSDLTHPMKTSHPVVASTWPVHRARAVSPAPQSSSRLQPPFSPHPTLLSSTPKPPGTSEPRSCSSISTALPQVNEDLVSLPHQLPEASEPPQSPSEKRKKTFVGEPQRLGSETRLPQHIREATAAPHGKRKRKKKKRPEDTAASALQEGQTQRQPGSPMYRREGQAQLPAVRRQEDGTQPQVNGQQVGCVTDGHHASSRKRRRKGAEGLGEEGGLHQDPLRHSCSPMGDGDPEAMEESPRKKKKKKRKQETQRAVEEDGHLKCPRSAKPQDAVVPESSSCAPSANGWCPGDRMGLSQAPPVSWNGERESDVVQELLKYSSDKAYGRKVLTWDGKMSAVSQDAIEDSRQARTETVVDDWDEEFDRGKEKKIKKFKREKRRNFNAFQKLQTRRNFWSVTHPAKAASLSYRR
Procedure, shortened: as §1

USP38 = molecular target: T2, USP38 (UniProt Q8NB14)
T2 sequence (whole entry): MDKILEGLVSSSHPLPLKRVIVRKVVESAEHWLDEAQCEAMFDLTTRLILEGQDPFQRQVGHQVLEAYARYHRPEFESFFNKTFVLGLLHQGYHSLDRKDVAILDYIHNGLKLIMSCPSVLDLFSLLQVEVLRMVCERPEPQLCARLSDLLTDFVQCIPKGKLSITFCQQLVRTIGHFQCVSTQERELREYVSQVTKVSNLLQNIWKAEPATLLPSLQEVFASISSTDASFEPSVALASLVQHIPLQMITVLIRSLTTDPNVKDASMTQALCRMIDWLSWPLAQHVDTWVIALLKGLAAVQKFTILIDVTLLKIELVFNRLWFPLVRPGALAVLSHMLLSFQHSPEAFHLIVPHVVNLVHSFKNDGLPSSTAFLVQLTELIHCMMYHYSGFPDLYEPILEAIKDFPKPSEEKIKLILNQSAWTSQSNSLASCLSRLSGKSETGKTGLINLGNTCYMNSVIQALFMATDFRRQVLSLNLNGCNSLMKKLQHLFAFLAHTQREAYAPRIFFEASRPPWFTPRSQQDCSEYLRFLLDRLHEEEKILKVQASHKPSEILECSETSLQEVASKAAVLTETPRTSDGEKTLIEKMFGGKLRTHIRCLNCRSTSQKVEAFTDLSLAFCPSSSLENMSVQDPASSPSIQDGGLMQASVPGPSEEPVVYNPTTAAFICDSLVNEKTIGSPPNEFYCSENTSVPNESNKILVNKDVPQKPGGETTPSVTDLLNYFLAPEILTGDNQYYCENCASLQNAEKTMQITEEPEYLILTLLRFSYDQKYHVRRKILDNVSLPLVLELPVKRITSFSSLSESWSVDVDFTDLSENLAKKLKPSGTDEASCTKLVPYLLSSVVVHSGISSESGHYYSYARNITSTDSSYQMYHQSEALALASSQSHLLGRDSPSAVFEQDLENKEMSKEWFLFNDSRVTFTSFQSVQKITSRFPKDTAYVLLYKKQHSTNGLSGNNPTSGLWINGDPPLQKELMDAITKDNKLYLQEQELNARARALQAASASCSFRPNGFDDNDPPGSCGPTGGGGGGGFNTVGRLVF
Procedure, shortened: as §1

USP39 = molecular target: T3, USP39 (UniProt Q53GS9)
T3 sequence (whole entry): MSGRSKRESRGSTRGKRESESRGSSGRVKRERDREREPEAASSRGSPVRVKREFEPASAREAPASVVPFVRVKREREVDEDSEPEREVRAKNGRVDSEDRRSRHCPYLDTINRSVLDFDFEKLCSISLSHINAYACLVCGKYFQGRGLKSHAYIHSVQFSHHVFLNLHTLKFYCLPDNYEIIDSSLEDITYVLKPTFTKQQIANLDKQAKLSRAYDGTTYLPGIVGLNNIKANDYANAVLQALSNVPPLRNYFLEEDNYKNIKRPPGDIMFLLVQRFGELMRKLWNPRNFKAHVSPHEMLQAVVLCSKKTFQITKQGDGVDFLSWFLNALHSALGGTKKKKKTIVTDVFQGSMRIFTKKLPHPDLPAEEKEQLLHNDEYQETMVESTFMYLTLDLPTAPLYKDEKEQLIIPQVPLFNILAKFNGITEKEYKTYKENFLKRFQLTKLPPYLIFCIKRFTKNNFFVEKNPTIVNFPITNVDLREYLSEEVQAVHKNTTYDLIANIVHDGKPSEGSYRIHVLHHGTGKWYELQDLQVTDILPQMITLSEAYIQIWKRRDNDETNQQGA
Procedure, shortened: as §1

USP4 = molecular target: T4, USP4 (UniProt Q13107)
T4 sequence (whole entry): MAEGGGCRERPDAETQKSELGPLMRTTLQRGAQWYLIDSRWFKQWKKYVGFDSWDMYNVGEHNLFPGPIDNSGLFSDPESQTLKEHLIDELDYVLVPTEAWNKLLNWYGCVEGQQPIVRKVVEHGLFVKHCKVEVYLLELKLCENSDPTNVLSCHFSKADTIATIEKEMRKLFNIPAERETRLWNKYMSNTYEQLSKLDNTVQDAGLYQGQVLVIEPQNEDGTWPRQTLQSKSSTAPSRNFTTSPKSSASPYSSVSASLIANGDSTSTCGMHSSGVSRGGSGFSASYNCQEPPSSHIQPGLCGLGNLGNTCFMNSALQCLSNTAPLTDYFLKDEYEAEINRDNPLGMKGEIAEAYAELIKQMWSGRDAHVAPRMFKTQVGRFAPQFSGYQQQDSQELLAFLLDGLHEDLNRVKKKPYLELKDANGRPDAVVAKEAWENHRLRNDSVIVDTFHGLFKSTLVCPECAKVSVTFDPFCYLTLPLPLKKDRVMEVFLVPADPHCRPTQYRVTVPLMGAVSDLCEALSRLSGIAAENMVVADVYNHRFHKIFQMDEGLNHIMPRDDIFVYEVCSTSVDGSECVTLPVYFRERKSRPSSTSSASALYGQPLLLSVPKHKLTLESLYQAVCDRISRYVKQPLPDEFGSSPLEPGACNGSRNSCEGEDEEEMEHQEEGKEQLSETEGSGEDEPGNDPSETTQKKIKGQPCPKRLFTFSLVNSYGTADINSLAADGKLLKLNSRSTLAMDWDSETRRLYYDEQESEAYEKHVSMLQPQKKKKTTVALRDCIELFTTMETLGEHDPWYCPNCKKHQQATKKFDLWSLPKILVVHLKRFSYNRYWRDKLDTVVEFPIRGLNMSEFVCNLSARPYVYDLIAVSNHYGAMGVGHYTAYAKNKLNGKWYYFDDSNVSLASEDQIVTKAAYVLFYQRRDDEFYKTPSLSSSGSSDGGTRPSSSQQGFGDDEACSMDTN
Procedure, shortened: as §1

Measured: log2 ratio of Biotin-Ahx-Ub-VS probe labelling

Sequence of USP34 (Q70CQ2 whole entry, the tested form may be a part): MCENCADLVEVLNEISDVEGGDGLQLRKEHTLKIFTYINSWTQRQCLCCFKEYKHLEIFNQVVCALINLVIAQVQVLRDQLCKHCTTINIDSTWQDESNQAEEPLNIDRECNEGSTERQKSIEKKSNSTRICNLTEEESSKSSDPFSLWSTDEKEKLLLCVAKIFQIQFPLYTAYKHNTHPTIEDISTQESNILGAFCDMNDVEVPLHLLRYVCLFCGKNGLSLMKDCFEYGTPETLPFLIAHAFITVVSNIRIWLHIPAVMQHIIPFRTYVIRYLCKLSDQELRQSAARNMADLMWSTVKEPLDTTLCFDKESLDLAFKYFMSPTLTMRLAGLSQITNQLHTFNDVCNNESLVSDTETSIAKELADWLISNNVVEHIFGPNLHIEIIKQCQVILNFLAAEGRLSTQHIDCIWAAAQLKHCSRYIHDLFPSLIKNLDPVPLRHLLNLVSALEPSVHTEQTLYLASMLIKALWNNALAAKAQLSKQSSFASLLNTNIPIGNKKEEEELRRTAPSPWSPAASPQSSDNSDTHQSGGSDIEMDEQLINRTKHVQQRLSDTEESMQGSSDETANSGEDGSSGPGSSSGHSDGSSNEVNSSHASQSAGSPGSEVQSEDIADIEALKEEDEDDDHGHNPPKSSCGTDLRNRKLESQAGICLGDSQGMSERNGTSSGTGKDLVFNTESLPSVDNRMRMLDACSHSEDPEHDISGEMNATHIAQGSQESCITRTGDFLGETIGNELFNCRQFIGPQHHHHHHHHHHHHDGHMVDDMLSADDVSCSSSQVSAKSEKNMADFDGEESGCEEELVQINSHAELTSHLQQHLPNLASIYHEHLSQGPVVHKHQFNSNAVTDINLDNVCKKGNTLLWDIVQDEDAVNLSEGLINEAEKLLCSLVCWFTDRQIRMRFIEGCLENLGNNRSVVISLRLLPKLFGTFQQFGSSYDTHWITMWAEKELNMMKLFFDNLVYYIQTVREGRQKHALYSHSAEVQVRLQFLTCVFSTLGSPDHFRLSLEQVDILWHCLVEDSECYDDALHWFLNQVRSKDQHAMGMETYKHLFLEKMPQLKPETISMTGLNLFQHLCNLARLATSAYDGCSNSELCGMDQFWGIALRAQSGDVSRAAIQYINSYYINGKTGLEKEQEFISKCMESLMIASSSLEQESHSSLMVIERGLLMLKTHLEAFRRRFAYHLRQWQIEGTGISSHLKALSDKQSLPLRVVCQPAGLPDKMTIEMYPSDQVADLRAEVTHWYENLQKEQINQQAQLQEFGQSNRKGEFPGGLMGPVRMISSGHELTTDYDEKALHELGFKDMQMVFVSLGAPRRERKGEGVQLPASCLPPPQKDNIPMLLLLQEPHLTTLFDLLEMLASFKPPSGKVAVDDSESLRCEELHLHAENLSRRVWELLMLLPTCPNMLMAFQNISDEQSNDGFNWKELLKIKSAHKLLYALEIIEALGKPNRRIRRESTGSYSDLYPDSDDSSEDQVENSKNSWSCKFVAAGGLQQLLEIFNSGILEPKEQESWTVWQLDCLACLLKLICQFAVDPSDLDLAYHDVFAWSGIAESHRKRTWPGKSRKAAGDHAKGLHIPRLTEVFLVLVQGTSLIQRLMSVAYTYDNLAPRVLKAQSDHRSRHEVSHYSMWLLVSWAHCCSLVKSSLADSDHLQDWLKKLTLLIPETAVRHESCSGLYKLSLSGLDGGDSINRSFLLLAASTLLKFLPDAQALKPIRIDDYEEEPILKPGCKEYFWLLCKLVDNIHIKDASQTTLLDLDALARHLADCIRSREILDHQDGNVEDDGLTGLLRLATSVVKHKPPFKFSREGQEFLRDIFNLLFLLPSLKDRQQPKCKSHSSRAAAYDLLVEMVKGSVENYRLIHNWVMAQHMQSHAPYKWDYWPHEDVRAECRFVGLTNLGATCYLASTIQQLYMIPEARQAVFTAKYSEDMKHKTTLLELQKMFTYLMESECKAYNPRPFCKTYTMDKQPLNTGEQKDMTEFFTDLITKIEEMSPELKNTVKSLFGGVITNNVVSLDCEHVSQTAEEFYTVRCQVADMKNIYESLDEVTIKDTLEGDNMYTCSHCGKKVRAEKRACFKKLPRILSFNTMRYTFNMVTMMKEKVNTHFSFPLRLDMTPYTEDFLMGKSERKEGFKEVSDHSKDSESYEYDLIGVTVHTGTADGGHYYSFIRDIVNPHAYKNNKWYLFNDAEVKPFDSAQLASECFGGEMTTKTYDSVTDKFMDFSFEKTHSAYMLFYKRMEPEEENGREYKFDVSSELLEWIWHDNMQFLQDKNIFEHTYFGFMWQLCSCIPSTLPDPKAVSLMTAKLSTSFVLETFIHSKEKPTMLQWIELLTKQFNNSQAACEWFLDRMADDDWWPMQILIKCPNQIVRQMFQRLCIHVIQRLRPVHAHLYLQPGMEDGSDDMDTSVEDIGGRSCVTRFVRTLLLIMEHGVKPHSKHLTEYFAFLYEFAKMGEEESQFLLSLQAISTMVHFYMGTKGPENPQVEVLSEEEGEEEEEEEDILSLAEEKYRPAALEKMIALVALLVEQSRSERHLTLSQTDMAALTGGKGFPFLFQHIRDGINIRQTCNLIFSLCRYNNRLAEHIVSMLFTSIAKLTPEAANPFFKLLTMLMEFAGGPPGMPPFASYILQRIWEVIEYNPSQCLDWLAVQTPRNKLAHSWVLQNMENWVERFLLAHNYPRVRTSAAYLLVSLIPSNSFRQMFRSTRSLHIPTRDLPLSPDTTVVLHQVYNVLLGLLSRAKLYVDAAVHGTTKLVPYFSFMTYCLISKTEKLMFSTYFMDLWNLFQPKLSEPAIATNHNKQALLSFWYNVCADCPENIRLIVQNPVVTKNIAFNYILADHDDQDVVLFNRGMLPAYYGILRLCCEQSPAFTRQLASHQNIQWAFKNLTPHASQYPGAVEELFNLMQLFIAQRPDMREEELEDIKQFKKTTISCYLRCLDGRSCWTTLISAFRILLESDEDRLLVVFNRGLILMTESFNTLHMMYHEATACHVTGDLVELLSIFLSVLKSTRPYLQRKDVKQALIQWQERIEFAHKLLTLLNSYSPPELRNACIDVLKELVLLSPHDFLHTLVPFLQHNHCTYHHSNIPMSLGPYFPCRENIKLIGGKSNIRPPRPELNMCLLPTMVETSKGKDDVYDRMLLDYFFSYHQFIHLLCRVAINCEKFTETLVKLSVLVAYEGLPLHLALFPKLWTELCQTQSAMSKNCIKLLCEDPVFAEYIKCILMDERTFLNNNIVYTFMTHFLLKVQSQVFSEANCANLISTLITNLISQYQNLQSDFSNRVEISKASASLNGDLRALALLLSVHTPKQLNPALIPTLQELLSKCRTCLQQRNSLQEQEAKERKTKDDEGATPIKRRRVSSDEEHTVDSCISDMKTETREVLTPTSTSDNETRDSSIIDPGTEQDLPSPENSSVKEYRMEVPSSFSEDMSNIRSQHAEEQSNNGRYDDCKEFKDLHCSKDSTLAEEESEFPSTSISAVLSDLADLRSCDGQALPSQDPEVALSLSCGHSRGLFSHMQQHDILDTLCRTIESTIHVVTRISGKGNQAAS

CCC1c2ccsc2CCN1C(=O)CCl (stereo not given)
inactive: USP34 -0.381 | USP36 -0.0771 | USP38 -0.204 | USP39 0.162 | USP4 -0.497
